Reference: PubChem BioAssay AID623870 (Broad Institute, 2012)
The whole screen tested about 390,000 compounds, of which about 2,600 (0.67%) were called active. For the sample, actives were picked, then their nearest neighbours and some compounds at random. Values without a mark were called inactive.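 How the source made its calls: active means mean inhibition of replicates at least 50% and at least half of replicates each reaching 50%; inconclusive means half or more replicates reach 50% but mean below 50%; inactive means the rest.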

These compounds were tested against Transforming acidic coiled-coil-containing protein 3 (Homo sapiens) (UniProt Q9Y6A5) (assay: inhibitors of ARNT PAS-B binding to TACC3 – biochemical, AlphaScreen, single concentration, primary screen (AID 623870;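 further: 0% = complete ARNT plus TACC3 wells and 100% = ARNT alone without TACC3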)). Conditions: AlphaScreen His-ARNT PAS-B/GST-TACC3 binding, luminescence; at 9.99 µM; active compounds read high; TACC3 fragment carries E629A point mutation.
C[C@@H]1CN([C@H](C)CO)C(=O)c2cc(NS(=O)(=O)c3ccccc3)ccc2O[C@H]1CN(C)S(=O)(=O)c1cccs1 gave an inhibition of 0.265%. For CCOC(=O)C1CCN(C(=O)C2CCN(S(=O)(=O)CC)CC2)CC1, the inhibition was -3.42%. With COc1ccc(Cc2nnc(SCC(=O)Nc3ccc(C)c(Cl)c3)[nH]c2=O)cc1 the inhibition was -0.289%. For O=C(C[C@@H]1C[C@@H]2c3cc(NC(=O)c4ccc5c(c4)OCO5)ccc3O[C@@H]2[C@@H](CO)O1)NCC1CC1, the inhibition was -5.9%. With COCC(=O)N1[C@H](CNC(=O)c2ccccn2)[C@H](c2ccccc2)[C@@H]1CO the inhibition was 0.322%. For COC(=O)[C@@H]1[C@@H](CO)[C@@H]2Cn3c(ccc(C4=CCCC4)c3=O)[C@@H]2N1Cc1cncnc1, the inhibition was -4.04%. For CCCNC(=O)C[C@H]1CC[C@H]2[C@@H](COC[C@@H](O)CN2C(=O)Nc2ccc(Cl)c(Cl)c2)O1, the inhibition was -0.599%. Work on C[C@H]1CN([C@@H](C)CO)C(=O)c2cc(NC(=O)Nc3ccc4c(c3)OCO4)ccc2O[C@@H]1CN(C)Cc1ccc(Oc2ccccc2)cc1 yielded an inhibition of 28.7%. For CN1C[C@H]2[C@@H](c3ccccc31)[C@@H](CO)N2Cc1ccccc1, the inhibition was 2.13%. With CN(c1ccc(C(=O)N2CCc3ccccc3C2)cc1)S(C)(=O)=O the inhibition was 54% (active). Work on COc1cc(SC#N)ccc1N=Cc1c(C)[nH]n(-c2ccc(C)cc2)c1=O yielded an inhibition of 2.45%. Work on O=C(C[C@@H]1C=C[C@@H](NC(=O)c2ccccc2)[C@H](CO)O1)NCCc1ccncc1 yielded an inhibition of -9.84%. Compound O=C(CC1CC1)N1[C@H](CO)[C@@H]2c3ccccc3N(S(=O)(=O)c3ccc(F)cc3)C[C@@H]21 has an inhibition of -6.11%. Compound O=C(C1CCCC1)N1[C@H](CO)[C@@H]2c3ccccc3N(S(=O)(=O)c3ccccc3)C[C@@H]21 has an inhibition of -1.74%. Compound O=C(c1ccccc1)c1cccn1CC(=O)N1CCN(c2ccc(F)cc2)CC1 has an inhibition of 1.56%. With N/C(=N\OC(=O)Cc1ccc([N+](=O)[O-])cc1)c1ccccn1 the inhibition was 55.4% (active). COc1ccccc1-c1cnc2c(c1)C(=O)N([C@H](C)CO)C[C@@H](C)[C@@H](CN(C)Cc1ccncc1)O2 showed an inhibition of -5.7%. With CCOC(=O)c1ccc(Nc2cc3ccccc3c(=O)[nH]2)cc1 the inhibition was 4.54% (active). CCN1CCN(C(c2cccnc2)c2cc(Cl)c3cccnc3c2O)CC1 (configuration not stated) was tested, and the inhibition was 55.4% (active). With Cc1ccccc1NC(=O)CSc1ccc2nnc(-c3ccccn3)n2n1 the inhibition was 48% (active). Compound Cc1ccc(S(=O)(=O)Nc2ccc3c(c2)CC(=O)N([C@@H](C)CO)C[C@@H](C)[C@@H](CN(C)S(=O)(=O)c2ccccc2)O3)cc1 has an inhibition of -1.52%. In the case of Cc1cc(C(=O)NC2CCN(Cc3ccccc3)CC2)n[nH]1, the inhibition is reported as -0.213%. Compound COc1ccccc1C#Cc1ccc([C@@H]2[C@H](CO)N3CCCCN(CCC(F)(F)F)C[C@@H]23)cc1 has an inhibition of 26%. O=C(NCC[C@@H]1CC[C@H](NC(=O)Nc2cc(F)ccc2F)[C@@H](CO)O1)Nc1ccc(Cl)cc1 gave an inhibition of -4.66%. Compound C[C@@H]1CN([C@H](C)CO)C(=O)Cc2cc(NC(=O)CCC(F)(F)F)ccc2O[C@@H]1CN(C)CC1CCCCC1 has an inhibition of 2.83%. With Cc1ccnc(NS(=O)(=O)c2ccc(NC(=O)c3ccc(S(=O)(=O)N4CCOCC4)cc3)cc2)n1 the inhibition was -1.47%. In the case of COc1cc(C(=O)NCc2ccc(-n3cccc3)cc2)cc(OC)c1OC, the inhibition is reported as -1.7%. CCOC(=O)c1ccc(NC(=O)C2CC(=O)Nc3nc4ccccc4n32)cc1 (configuration not stated) was tested, and the inhibition was 1.15%. With CCC(C)[C@@H](C(=O)N1CCNCC1)n1cc(CCCCN)nn1 (some centres not stated) the inhibition was 7.8%. Compound O=C1c2ccccc2-c2ncnc3c(N4CCOCC4)cc(N4CCOCC4)c1c23 has an inhibition of 11.8%. In the case of Cc1c(CC(=O)NCC(=O)NCC(=O)O)c(=O)oc2cc3oc4c(c3cc12)CCCC4, the inhibition is reported as 50.6% (active). CCCc1cc(=O)oc2c(C)c(O)c(CN3CCCCC3)cc12 showed an inhibition of 0.049%. CO[C@@H]1CN(C)C(=O)c2ccc(NC(=O)Nc3c(C)noc3C)cc2OC[C@@H](C)N(C(=O)Nc2cccc(Cl)c2)C[C@H]1C showed an inhibition of 4.61%. In the case of Cc1cc(F)ccc1S(=O)(=O)N1CCCOC1CNC(=O)C(=O)NCCC1=CCCCC1 (configuration not stated), the inhibition is reported as 3.52%. Compound Cc1cc(S(=O)(=O)NCc2ccccn2)c(Cl)cc1Cl has an inhibition of -1.4%. O=C(COC(=O)c1ccc(Br)o1)NC12CC3CC(CC(C3)C1)C2 was tested, and the inhibition was 6.24%. With CC(c1ccccn1)N(CCN(C)C)C(=S)Nc1ccccc1F (configuration not stated) the inhibition was 56.1% (active). For Nc1nonc1-n1nnc(C(=O)N/N=C/c2cc(Br)ccc2O)c1CSC1=NCCS1, the inhibition was 17.4%. With Cc1nc2ccccc2nc1N/N=C/c1ccc(O)cc1O the inhibition was 69.6% (active). In the case of O=C(Nc1ccccc1)Oc1cccc2cccnc12, the inhibition is reported as -7.89%. For Cc1ccc(S(=O)(=O)Nc2ccc3c(c2)C(=O)N([C@H](C)CO)C[C@H](C)[C@H](CN(C)C(=O)NC(C)C)OCCCC[C@@H](C)O3)cc1, the inhibition was -2.46%. Compound COc1ccc(S(=O)(=O)N2C[C@@H](O)COC[C@H]3O[C@H](CC(=O)N[C@H]4CCN(Cc5ccccc5)C4)CC[C@@H]32)cc1 has an inhibition of -2.17%. In the case of CCOc1cc(N2CCOCC2)c(OCC)cc1NC(=O)COc1cccc2cccnc12, the inhibition is reported as 59.4% (active). Compound COc1ccc(S(=O)(=O)N2CCCCN3[C@H](CO)[C@H](c4ccc(C5=CCCCC5)cc4)[C@@H]3C2)cc1 has an inhibition of -0.894%. For O=C(C[C@@H]1C[C@@H]2c3cc(NC(=O)CC4CC4)ccc3O[C@@H]2[C@@H](CO)O1)NCCN1CCCCC1, the inhibition was -1.06%. O=C(CN1C(=O)C2C3C=CC(C3)C2C1=O)Nc1nc(-c2ccccn2)cs1 (configuration not stated) was tested, and the inhibition was 73.4% (active). In the case of C[C@H](CO)N1C[C@H](C)[C@H](CN(C)C(=O)Cc2ccccn2)Oc2ncc(-c3cncnc3)cc2C1=O, the inhibition is reported as -0.547%. With Cc1ccc(Oc2ccc3c(c2)C(=O)N(c2cccc4cccnc24)C3=O)cc1 the inhibition was 1.71%. Work on C[C@H](CO)N1C[C@H](C)[C@@H](CN(C)CC2CCCCC2)Oc2ccc(NS(=O)(=O)c3cccs3)cc2CC1=O yielded an inhibition of 8.01%. CCC(=O)N1C[C@H](C)[C@H](OC)CN(C)C(=O)c2ccc(NS(C)(=O)=O)cc2OC[C@H]1C gave an inhibition of 0.229%. COc1ccccc1S(=O)(=O)N1CC[C@H]2[C@@H](CO)N(C)c3ccc(C#Cc4ccccc4)cc3[C@H]21 gave an inhibition of 9.34%. With C[C@H](CO)N1C[C@H](C)[C@H](CN(C)S(C)(=O)=O)Oc2c(NC(=O)Nc3cccc4ccccc34)cccc2C1=O the inhibition was 8.09%. In the case of COc1ccccc1-c1cccc(-c2nc(C(=O)N3CCN(C)CC3)cc3c2[C@H](CCO)N([S@@](=O)C(C)(C)C)C3)c1, the inhibition is reported as 51.3% (active). In the case of CCc1nnc(NS(=O)(=O)c2ccc(N=Cc3c(C)[nH]n(-c4ccc(C)cc4)c3=O)cc2)s1, the inhibition is reported as 45.6% (active). With Clc1ccc(-c2cc(COc3ccccc3)no2)cc1Cl the inhibition was 1.19%. Cc1ccc(C(=O)Nc2ccc(C)c(S(=O)(=O)N(C)C)c2)s1 showed an inhibition of -4.57%. In the case of O=C(NNc1nc(N2CCCC2)nc(N2CCCC2)n1)c1ccccc1, the inhibition is reported as -2.38%. Nc1nnnn1/N=C/c1cccc(Br)c1 was tested, and the inhibition was 3.65%. For C[C@@H]1CN([C@@H](C)CO)C(=O)c2cc(NS(=O)(=O)c3cccs3)ccc2O[C@H]1CN(C)CC1CCCCC1, the inhibition was 54.3% (active). CNC(=O)C[C@H]1CC[C@H]2[C@H](COc3ccc(NC(=O)c4cc(C)on4)cc3C(=O)N2C)O1 was tested, and the inhibition was 8.66% (active). Compound C[C@@H]1CN([C@H](C)CO)C(=O)c2c(c3ccccc3n2C)-c2ccccc2CO[C@@H]1CN(C)C(=O)Nc1ccccc1 has an inhibition of 6.33%. COc1ccc(S(=O)(=O)N(C)C[C@H]2Oc3ccc(NC(=O)CCC(F)(F)F)cc3CC(=O)N([C@H](C)CO)C[C@@H]2C)cc1 gave an inhibition of 14.1%. For O=C(NNC1=NCCC1)c1cccc(S(=O)(=O)N2CCCCC2)c1, the inhibition was 30.6%. With Cc1ccc(S(=O)(=O)N2CC(C)N(S(C)(=O)=O)C2)cc1 (configuration not stated) the inhibition was -0.994%. Compound O=C(Nc1nnc(C2=COCCO2)o1)c1ccc([N+](=O)[O-])s1 has an inhibition of 32.6%. Compound CN(C)Cc1cn(CC[C@H]2CC[C@H](NS(=O)(=O)c3ccccc3)[C@@H](CO)O2)nn1 has an inhibition of -3.47%. For O=C(C[C@H]1CC[C@H](NC(=O)C2CCC2)[C@@H](CO)O1)NCCCN1CCOCC1, the inhibition was 0.473%. O=C(CN1CCOCC1)N[C@@H]1CC[C@@H](CCn2cc(C3CCCCC3)nn2)O[C@@H]1CO showed an inhibition of 0.304%. For C[C@H]1CN([C@@H](C)CO)C(=O)Cc2cc(NC(=O)Nc3ccc(F)cc3)ccc2O[C@H]1CN(C)S(=O)(=O)c1ccc(F)cc1, the inhibition was -0.385%. CC1=C(C(=O)OC2CCCCC2)C(c2cccnc2)n2ncnc2N1 (configuration not stated) gave an inhibition of -3.41%. Cc1cccc(-n2cnc(C(=O)Nc3cccnc3)c2)n1 showed an inhibition of -3.7%. CC(C)NC(=O)N(C)C[C@H]1Oc2cc(C#Cc3ccccn3)ccc2S(=O)(=O)N([C@H](C)CO)C[C@@H]1C showed an inhibition of -1.38%.
